# Screening data deposited in PubChem BioAssay by several laboratories.
# Mac1 fbg enh – CD11b/CD18-fibrinogen binding enhancement; AID 1499; P05107+P11215; K562 CD11b/CD18 adhesion to fibrinogen, ATPlite luminescence; activation, % at 10 µM; 0.07% of 93,000 active;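 active = 10 µM primary screen giving 50% or more activity, confirmed by 40% or more on retest at that dose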
# ERa coact inh – blocks coactivator binding to human estrogen receptor alpha; P03372; TR-FRET ER-alpha LBD / SRC-1 peptide, estradiol-bound; inhibition, % at 25.6 µM; 1.7% of 86,000 active; AID 629; in the data active = inhibition above about 50%;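 note: 0% = receptor plus peptide control and 100% = peptide only without receptor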
# CD11b adhes inh – CD11b/CD18-fibrinogen binding inhibition; K562 CD11b/CD18 adhesion to fibrinogen, ATPlite luminescence; Mn2+ added to activate the integrin; inhibition, % at 10 µM; 0.54% of 93,000 active; AID 1497;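 active = primary inhibition of 50% or more at 10 µM, then 40% or more on retest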
# ERa SRC1 pot – enhances coactivator binding to human estrogen receptor alpha. AID 639. 1.3% of 86,000 active. P03372. TR-FRET ERalpha-LBD/SRC-Cy5 coactivator binding, 2 h; 100 = basal binding, no effect. coactivator binding (% of control), % at 25.6 µM; in the data active = activity above about 200%;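 note: binding measured in presence of low estradiol as agonist stimulus; 0% = peptide alone without receptor and 100% = receptor with peptide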
# FAK inh – inhibitors of human focal adhesion kinase | Q05397 | biochemical FAK kinase activity assay | AID 727 | 0.84% of 97,000 active | inhibition, %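 (tested at 7 µM)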;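 note: 0% = DMSO and 100% = reference compound high control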
# ERb SRC1 inh – blocks coactivator binding to human estrogen receptor beta; 1.3% of 86,000 active; TR-FRET ER-beta LBD / SRC1-Cy5 peptide binding; receptor agonist-loaded with 1 µM estradiol; AID 633; inhibition, % at 25.6 µM; Q92731;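 active = compounds whose percent inhibition of the receptor-coactivator binding signal exceeds about 50% in the single-dose screen, limit read from the data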;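 note: 0% = receptor plus peptide wells without compound and 100% = peptide-only wells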
# Target sequence (Q92731 whole entry, looked up, the tested form may be a part): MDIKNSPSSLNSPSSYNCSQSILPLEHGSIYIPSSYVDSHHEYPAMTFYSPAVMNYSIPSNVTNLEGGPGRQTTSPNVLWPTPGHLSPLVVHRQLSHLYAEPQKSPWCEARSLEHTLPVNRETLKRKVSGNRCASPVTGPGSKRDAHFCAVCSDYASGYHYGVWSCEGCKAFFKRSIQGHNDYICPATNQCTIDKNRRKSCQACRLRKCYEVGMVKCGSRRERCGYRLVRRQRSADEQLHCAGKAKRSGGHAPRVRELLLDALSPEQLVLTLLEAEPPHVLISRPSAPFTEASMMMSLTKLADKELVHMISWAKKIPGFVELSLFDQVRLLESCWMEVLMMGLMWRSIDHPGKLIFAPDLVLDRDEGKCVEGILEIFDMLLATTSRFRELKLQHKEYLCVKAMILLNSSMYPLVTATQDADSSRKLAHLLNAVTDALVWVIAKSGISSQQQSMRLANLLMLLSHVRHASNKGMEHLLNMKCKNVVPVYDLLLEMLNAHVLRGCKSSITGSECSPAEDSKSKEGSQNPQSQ
# FAK inh conf – confirmation of human focal adhesion kinase (FAK) inhibitors | shares compounds with FAK inh | 28% of 750 active | inhibition, % at 7 µM | FAK kinase biochemical inhibition assay
# Active calls of the source: *; . = no result shown; [ ] = another dose, or the depositor's remark. In the library only some 3.5% were active in any assay of this set; here they are far more common. Cut-off read from the data, not from the text of the source, unless noted: active = inhibition above about 19%; inactive = the rest.
SMILES,Mac1 fbg enh,ERa coact inh,CD11b adhes inh,ERa SRC1 pot,FAK inh,ERb SRC1 inh,FAK inh conf
Cc1ccc(S(=O)(=O)n2cnc3ccccc32)cc1,.,-7.9,.,103.0,-2.3,-9.7,.
CCc1ccc2c(c1)CCCN2C(=O)c1ccccc1C(=O)O,0.6,4.3,-20.7,107.9,22.5*,-3.8,3.2
COC(=O)C1=C(C)Nc2c(c(=O)n(C)c(=O)n2C)C1c1cccs1 (stereo not given),-0.2,8.3,-3.1,96.8,18.8*,-1.4,4.8
Cc1ccc(N2CC(C(=O)Nc3ccc4c(c3)OCO4)CC2=O)cc1 (stereo not given),-0.1,13.3,7.3,101.2,40.5*,12.3,2.0
Cc1cc(C)c(NC(=O)CC(C)(C)C)c(Cl)c1,-1.2,-3.2,5.4,102.8,72.7*,-8.1,1.9
CCN(C(=O)CN1CCN(c2ccccc2OC)CC1)c1c(N)n(Cc2ccccc2)c(=O)[nH]c1=O,1.5,-0.6,12.3,117.5,-3.5,20.9,.
Cc1ccc(Nc2ncnc3nc[nH]c23)cc1Cl,2.3,-6.6,13.4,121.5,31.2*,-13.9,9.9
CC1Cc2ccccc2N1C(=O)c1cnc2ccccn2c1=O (stereo not given),4.0,-4.6,-13.7,85.9,.,2.3,.
COc1ccc(-c2nc3ccc(N4CCCC4)cc3c(=O)[nH]2)cc1OC,41.0,.,-7.3,.,28.4*,.,10.5
COc1ccc(NC(=O)c2cc(S(=O)(=O)N3CCS(=O)(=O)CC3)ccc2Cl)cc1,.,.,.,.,-5.5,.,.
CC(Sc1nnc(Cc2cccs2)n1C1CCCCC1)C(N)=O (stereo not given),6.6,7.2,-11.7,101.6,26.3*,-0.8,-1.2
CCn1c(SCC(=O)N2CCOCC2)nc2sc3c(c2c1=O)CCCC3,-3.0,8.3,1.9,108.6,-0.4,-0.4,.
Cc1ccc(OCC(=O)NN=C2c3ccccc3-c3ccccc32)cc1,-5.7,.,-0.7,.,1.1,.,.
Cc1ccc(C)n1Cc1ccc(C(=O)O)cc1,-8.3,30.7,1.1,36.7,78.3*,34.8,-4.3
O=C1c2ccccc2C(=O)N1Cc1ccco1,-2.3,-7.6,-0.8,99.0,0.6,-1.2,.
CCOC(=O)CSc1nc(C(C)C)nc2ccccc12,-4.4,2.1,2.7,97.5,37.3*,-7.6,23.6*
Cc1nc(NCCCN2CCOCC2)c2oc3ccccc3c2n1,.,-26.8,.,111.6,11.5,-9.9,.
CC(C)Cc1nnc(NS(=O)(=O)Cc2ccccc2)s1,-0.7,4.0,3.4,103.8,0.9,3.1,.
CCOC(=O)c1ccc(NC(=O)CN2C(=O)C(C)SC(C)C2=O)cc1 (stereo not given),1.3,.,-19.2,.,.,.,.
Cc1nc2c(ccc3nc(NC(=O)c4ccc5c(c4)OCCO5)sc32)s1,6.0,75.3*[fluorescence artefact?],67.2*,201.4*[fluorescence artefact?],24.3*,58.0*[fluorescence artefact?],14.3
COc1cc(NS(=O)(=O)c2ccc(N/C=C(\C=O)c3nc4ccccc4o3)cc2)nc(OC)n1,0.0,.,8.1,.,.,.,.
CSc1nc2ccc3nc(NC(=O)c4cccs4)sc3c2s1,14.1,69.4*[fluorescence artefact?],15.2,182.3,39.8*,79.3*[fluorescence artefact?],26.2*
Cc1cc(C)c(NC(=O)CN2C(=O)NC3(CCCCC3)C2=O)c(Cl)c1,1.3,-11.4,-11.2,117.3,1.0,-5.6,.
O=c1cc(-c2ccco2)oc2c1ccc1ccccc12,-1.7,50.8*[fluorescence artefact?],19.9,327.4*,25.5*,51.6*[fluorescence artefact?],21.7*
CCCCc1ccc(Nc2ncnc3nc[nH]c23)cc1,9.4,-1.9,7.2,86.3,12.8,-9.1,.
SMILES,Mac1 fbg enh,ERa coact inh,CD11b adhes inh,ERa SRC1 pot,FAK inh,ERb SRC1 inh,FAK inh conf
CC(=O)Nc1c(S(=O)(=O)c2ccccc2)c2nc3ccccc3nc2n1Cc1ccccc1,.,.,.,.,-3.8,.,.
CCc1ccc(OCC(=O)N/N=C2\CC(=O)c3ccccc32)cc1,-0.3,.,1.9,.,31.9*,.,2.3
Cc1cc(NS(=O)(=O)c2ccc(Nc3nc(-c4ccc(O)cc4)cs3)cc2)no1,6.0,.,-12.2,.,.,.,.
Cc1ccccc1NC1=C/C(=N\S(=O)(=O)c2cccs2)c2ccccc2C1=O,-5.9,.,26.1,.,42.1*,.,32.5*
COc1cccc(Nc2ncnc3nc[nH]c23)c1,-0.3,-1.8,-12.5,106.9,23.2*,-0.7,5.2
O=C(N/N=C/c1ccc(F)cc1)c1cc(-c2ccco2)nc2ccccc12,.,.,.,.,72.1*,.,44.8*
N#CCCn1c(SCC(=O)c2c[nH]c3ccccc23)nc2ccccc21,-2.6,13.2,-15.9,116.7,2.0,-4.5,.
Cc1n[nH]c(C)c1CCc1nc2c3ccccc3nc(SCC(=O)Nc3ccccc3F)n2n1,18.1,72.6*[fluorescence artefact?],-18.9,181.0,21.1*,58.7*[fluorescence artefact?],15.8
O=[N+]([O-])c1ccc(N/N=C\c2cccn2-c2ccccc2)nc1,.,.,.,.,30.4*,.,10.1
CCOc1ccc2[nH]c(=O)c(CN(Cc3ccco3)C(=O)c3ccc(Br)cc3)cc2c1,-1.5,23.8,8.3,112.0,.,7.8,.
Cc1cccc(OCC(O)Cn2c(NCCCOC(C)C)nc3c2c(=O)[nH]c(=O)n3C)c1 (stereo not given),-4.2,.,6.3,.,3.3,.,.
CCc1ccc(/C=C2\CN(CC)Cc3c2nc2ccccc2c3C(=O)O)cc1,-1.3,.,5.2,.,50.6*,.,8.1
CCOC(=O)Cc1[nH]nc2c1C(c1cc(OC)ccc1OC)C(C#N)=C(N)O2 (stereo not given),-3.2,13.8,2.3,65.4,24.7*,36.1,6.2
COC(=O)CSc1nc(C(C)C)nc2ccccc12,-5.4,.,-9.2,.,40.4*,.,22.6*
N#CC(C(=O)Nc1cccc(Cl)c1)=C1Nc2ccccc2N1,24.4,-13.3,14.9,105.0,2.1,-6.7,.
C=CCNc1nc(NCc2ccccc2)c(C#N)c2c1CN(C)CC2,-4.9,-1.4,10.7,100.1,-3.6,3.2,.
O=C(CSc1nnnn1-c1ccc2c(c1)OCCO2)Nc1nc2c(s1)CCCC2,1.0,5.0,-17.4,121.5,29.1*,-1.2,9.2
COc1ccc2nc(C)cc(SCC(=O)O)c2c1,-1.4,-6.9,-11.0,102.8,7.1,-3.8,.
CCCc1cc(C(N)=O)c(NC(=O)c2ccco2)s1,-6.7,14.1,-16.3,91.7,27.3*,19.5,9.9
CC1CCN(S(=O)(=O)c2ccc(Oc3ccc([N+](=O)[O-])cc3)cc2)CC1,.,.,.,.,-1.6,.,.
CC1=CC(=C2C(=O)c3ccccc3C2=O)C=C(C)N1Cc1ccco1,-1.7,10.2,0.4,83.7,24.4*,16.0,5.4
CCOC(=O)CSc1nc(C2CC2)nc2ccccc12,-1.2,3.8,33.1,90.7,67.5*,11.7,64.6*
Cc1ccc(SCc2cc(=O)[nH]c(/N=C(\N)Nc3ccccc3Sc3ccccc3)n2)cc1,-0.3,.,-2.2,.,.,.,.
O=C1CC(c2ccco2)CC2=C1C=Nc1ccccc1N2 (stereo not given),-2.8,9.5,3.0,97.8,21.8*,3.0,0.0
